In the library only some 3.5% were active in any assay of this set; here they are far more common.
mHTT CaM bind – mutant huntingtin-calmodulin interaction inhibitors – biochemical, AlphaScreen, primary screen; P42858; AID 1671202, 2021; hit rate 3.6% among 190,000; inhibition, % at 15 µM; AlphaScreen His-mHTT/GST-CaM binding, luminescence
Pf apPOL inh – Pf-apPOL inhibitors, biochemical, fluorescence | hit rate 0.25% among 210,000 | inhibition, % at 10 µM | AID 1794808, 2022 | Recombinant Pf-apPOL, molecular beacon fluorescence, 1.5 h
Each line names hits and unclear results; the compound was inactive in the other large screens; ! = not active in a repeat. Cut-off read from the data, not from the text of the source: active = inhibition above about 50%; inactive = the rest.

CC1=CC(=O)C(C(C)C)=C/C1=N\OC(=O)c1cccc(Br)c1	none
COc1ccc(Cl)cc1S(=O)(=O)N1CCCN(C2CCN(CC3CC3)C2=O)CC1 (configuration not stated)	none
CC1(C)CC(=O)C2=C(C1)N=C1c3ccccc3C(=O)C1C2c1cccc(F)c1 (configuration not stated)	none
O=[N+]([O-])c1cc(Br)c2nsnc2c1Br	none
COc1ccc(NC(=O)CSc2ncccc2C(=O)NCc2ccccc2Cl)c(OC)c1	none
CC(C)(C)N=C1Nc2ccccc2NC12CCCN(C(=O)Nc1ccc3c(c1)OCCO3)C2 (configuration not stated)	mHTT CaM bind 94
O=C(c1ccccc1Cl)N1N=C2CCCCC2C1(O)C(F)(F)F (configuration not stated)	none
CCc1onc(C)c1C1CCCN1Cc1cc(C)ccc1C (configuration not stated)	none
CCCC(=O)Nc1cc(Cl)c(Cl)cc1Cl	none
O=[N+]([O-])c1cccc2c1NC(c1ccccc1F)C1CC=CC21 (configuration not stated)	mHTT CaM bind 75.0
CC(=O)C1=C(C)NC(SCC(=O)c2ccc(Cl)c(Cl)c2)=C(C#N)C1c1ccco1 (configuration not stated)	mHTT CaM bind 54.2
COC(=O)CNC(=O)N1CCC2(CC1)Nc1ccccc1-n1cccc12	none
Cc1ccnc(Nc2nc(C)c(C(=O)N3CCCC3)s2)c1	none
O=C(Nc1ccc2ncnc(N3CCCCC3)c2c1)c1cccc(F)c1	none
CCC(=O)Nc1nc2ccccc2n1C	none
CC(C)c1nc(N2CCCCC2)c(C#N)c2c1COC(C)(C)C2	none
CCOc1ccccc1C1CC(c2ccccc2)Nc2ncnn21 (configuration not stated)	none
CN1CCC2(CC1)C(C#N)=C(N)C(C#N)(C#N)C1=C2CN(C)CC1	none (no result: Pf apPOL inh)
COc1c(S(=O)(=O)n2nnc3ccccc32)ccc(Cl)c1Cl	mHTT CaM bind 87!
O=[N+]([O-])c1cccc(/C=C/c2nc(C=Nc3ccc(O)cc3)c(O)o2)c1	mHTT CaM bind 50
O=C(Cn1[nH]c2c(cnc3ccc(Cl)cc32)c1=O)Nc1ccc(F)cc1F	mHTT CaM bind 66.0
Cc1ccnc(Nc2nc(C)c(C(=O)N3CCC(C)CC3)s2)c1	none
CN(CC(=O)N1CCCCCC1)S(=O)(=O)c1ccc(Cl)cc1	none
CCCCN1CCc2nc(Nc3ccc(OC)cc3)ncc2C1	mHTT CaM bind 52
CCOc1ccccc1S(=O)(=O)N1CCc2nc(NC(=O)c3cnccn3)sc2C1	mHTT CaM bind 50.1
COc1ccc(C(CCN2CCN(c3ccccc3)CC2)c2c(OC)cc(OC)c3c(-c4ccccc4)cc(=O)oc23)cc1 (configuration not stated)	none
COc1cc(CNc2ccc3[nH]ncc3c2)c([N+](=O)[O-])cc1OC	mHTT CaM bind 58
CCOc1ccc(Nc2cc(C)nc3ccc(Cl)cc23)cc1	none
Oc1c(C(Nc2ccc(F)cc2)c2ccncc2)ccc2cccnc12 (configuration not stated)	mHTT CaM bind 100
CC1CC(C)CN(CCCNC(=O)CCS(=O)(=O)Cc2ccc(Cl)cc2)C1 (configuration not stated)	none
Cc1cc(C)c(S(=O)(=O)N2CCC(c3cc4n(n3)CCCN(C)C4=O)CC2)cc1C	none
Cc1nn(CC(O)COC(c2ccccc2)c2ccccc2)c(C)c1Br (configuration not stated)	mHTT CaM bind 99.0
O=c1[nH]c(/C=C/c2ccc(Cl)cc2)nc2ccccc12	none
CC1=C(C(=O)Nc2ccccc2)C(c2ccc(F)cc2)n2c(s/c(=C\c3ccc(C)o3)c2=O)=N1 (configuration not stated)	mHTT CaM bind 66.0
Cc1ccc(N2CCC(NS(=O)(=O)c3cccc(F)c3)C2=O)cc1 (configuration not stated)	none
CCN1CCN(CCCNC(=O)C2CCN(c3nc4cccnc4s3)CC2)CC1	none
Cc1nc(C)c(Cc2ccc(Cl)cc2)c(N2CCN(C(=O)C3CCC3)CC2)n1	mHTT CaM bind 93
CCOc1ccc(C2C3=C(CCCC3=O)Nc3ncnn32)cc1 (configuration not stated)	none
Cc1ccc(C(=O)Nc2ccc3c(N4CCOCC4)ncnc3c2)cc1	none
O=C(Nc1ccc(N2CCCC2)cc1)c1cc(Br)ccc1Cl	mHTT CaM bind 86
COc1ccc(-c2c([C@H]3[C@@H]4C=CCC[C@@]4(C)C(=O)N3Cc3ccccc3)ccc3ccccc23)cc1OC	mHTT CaM bind 100
CCOc1ccc(-c2cn3ccn(-c4ccccc4)c(=O)c3n2)cc1	none
O=C(Nc1c(Cc2ccccc2)nc2ccccn12)C(Cl)Cl	none
O=S(=O)(NCC(c1ccsc1)N1CCOCC1)c1cccs1 (configuration not stated)	none
Cc1ccc(NC(=O)c2cn(C)c(=O)c3ccccc23)c(Br)c1	none
COc1ccc(-c2nc(-c3cccc(-c4ccn[nH]4)c3)no2)cc1	none
COc1cccc(C(=O)N2CCN(c3cccc(OC)c3)C(=O)C2C)c1 (configuration not stated)	none
CCN(CC)C(=O)CC[C@H]1CC[C@]2(CCCN(C(=O)c3ccno3)C2)O1	none
Oc1ccc(/C=C/c2nc(-c3ccccc3O)n(-c3ccccc3)n2)c(O)c1	mHTT CaM bind 96
O=C1C=CC(=NS(=O)(=O)c2ccc(Cl)cc2)C=C1	none
Cc1ccccc1-n1nc2c(c1NC(=O)/C=C/c1ccccc1)CSC2	mHTT CaM bind 81
Cc1ccccc1-n1nc2c(c1NC(=O)c1ccc(Cl)cc1)CSC2	mHTT CaM bind 71
O=c1oc2ccc(O)cc2s1	none (no result: Pf apPOL inh)
CCOc1ccc(CN2CCc3nc(Nc4ccccc4)ncc3C2)cc1OC	none
COc1cc(C(c2c[nH]c3ccccc23)c2c[nH]c3ccccc23)ccc1O	mHTT CaM bind 100.3
Cc1nc2n(c(=O)c1C)CCN2CCOc1ccccc1	none
O=c1cc(CN2CCSCC2)nc(-c2ccccc2)[nH]1	none
CCn1cc2c3c(cccc31)CN(C(=O)Cc1ccc(F)cc1)CC2	mHTT CaM bind 64
Cc1ccc(OCC(=O)N2CCCCC2CCN2CCCCC2)cc1 (configuration not stated)	none
O=C(CSc1ccc(Cl)cc1)NC1CCCCC1	none
CCOc1cc(C(=O)Nc2cc(C)ccc2OC)cc(OCC)c1OCC	none
N#CSC(CS(=O)(=O)c1ccccc1)c1ccccc1 (configuration not stated)	none
Cn1c(N2CCC(C(=O)Nc3ccc4c(c3)OCCO4)CC2)cc(=O)n(C)c1=O	mHTT CaM bind 57
NS(=O)(=O)c1ccc(-c2ccc(C=O)o2)cc1	none
COc1cc(/C=C2\SC(NC(C)=O)=NC2=O)ccc1OCc1c(F)cccc1Cl	none
CCOc1ccccc1NC(=O)CC1Nc2cc(C)c(C)cc2NC1=O (configuration not stated)	none
c1ccc(-n2ncc3c2-c2[nH]c4ccccc4c2CC3)cc1	mHTT CaM bind 92.7
Cc1ccc(Cn2c(=O)cc(C(=O)NCc3ccccc3Cl)c3ccccc32)cc1	mHTT CaM bind 78.0
O=C(NCCn1ncc2c(NCc3ccco3)ncnc21)c1ccccc1C(F)(F)F	none
OC(CN1CCNCC1)Cn1c2ccccc2c2cc(Br)ccc21 (configuration not stated)	mHTT CaM bind 50.7
CC(=O)N1CCC2(CC1)N=C(c1ccc3c(c1)OCO3)CC(c1cc(Cl)ccc1O)N2 (configuration not stated)	mHTT CaM bind 79.0
O=C(Cc1ccc(F)cc1)N1CCc2[nH]cnc2C1c1ccncc1 (configuration not stated)	none

Screens deposited in PubChem BioAssay by University of Kansas High Throughput Screening Laboratory.
